# According to PubChem BioAssay AID493011 (Sanford-Burnham Center for Chemical Genomics, 2011):
# Out of some 330,000 compounds screened, about 1,400 (0.42%) were called active.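 Rule for the calls: active = at least 40% inhibition at 20 µM here, with at most 30% in a related deaminase screen; inactive = the rest.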 Only a selection was taken, and actives are over-represented in it overall.
# Molecular target: DNA dC->dU-editing enzyme APOBEC-3A (Homo sapiens) (UniProt P31941)
# Test: APOBEC3A ssDNA deaminase inhibitors, primary screen, selectivity assay for APOBEC3G inhibitor project, biochemical, FAM/TAMRA oligo cleavage fluorescence (AID 493011);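 note: plate controls were A3A with DMSO for no effect and wells lacking A3A enzyme for full effect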
# Settings: recombinant A3A, FAM/TAMRA ssDNA deamination fluorescence; at 20 µM; stronger effect = higher value
# DNA dC->dU-editing enzyme APOBEC-3A (Homo sapiens), sequence (P31941 whole entry, looked up): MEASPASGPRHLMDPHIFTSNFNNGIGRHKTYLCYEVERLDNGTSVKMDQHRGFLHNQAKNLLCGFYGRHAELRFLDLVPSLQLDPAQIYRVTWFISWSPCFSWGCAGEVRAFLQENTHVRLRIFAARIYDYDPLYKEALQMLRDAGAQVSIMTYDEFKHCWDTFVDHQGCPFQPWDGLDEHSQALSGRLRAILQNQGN
row,Structure (SMILES),inhibition
1,CC(=NC1CCN(Cc2ccccc2)CC1)c1c(O)n(C)c(=O)n(C)c1=O,1.55% (inactive)
2,O=C(c1cc(S(=O)(=O)N2CCOCC2)ccc1F)N1CCC2(CC1)OCCO2,4.32% (inactive)
3,CC[N+]1(C)CCCC(OC(=O)C(O)(c2ccccc2)c2ccccc2)C1 (stereo not given),-0.37% (inactive)
4,CNC(=O)O/N=C(\N)Cc1csc2ccccc12,1.51% (inactive)
5,COC(=O)C1=C(c2cccc(OCc3ccccc3)c2)C[C@@H]2CC[C@H]1N2C(=O)NNCc1ccccc1,-3.97% (inactive)
6,CC(=C1C(=O)c2ccccc2C1=O)N1CCN(CCN=Cc2c(O)n(C)c(=O)n(C)c2=O)CC1,1.68% (inactive)
7,COc1cc(OC)cc(C2(C#N)CCN(C)CC2)c1,3.94% (inactive)
8,O=C(O)CCn1cc(C=C2C(=O)NC(=S)NC2=O)c(-c2cccc(Br)c2)n1,40.8% (active)
9,CCN(CC)CCOC(=O)c1cc2cc(COC)ccc2o1,75.9% (active)
10,CN(C)c1nc(N(C)C)nc(N(C#N)CCCl)n1,-2.95% (inactive)
